This note sets out measurements from PubChem BioAssay (NCI).

This is part of a sample that, as a whole, favours compounds with a hit. Of some 83,000 tested, about 20% had one in any assay.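 A percent growth of 40 corresponds to 60% growth inhibition; 0 means no net growth; -100 means all cells died. Active threshold: below 10.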 Unmarked numbers belong to inactive results. Active and inactive are the calls of the source.

For one experiment, the system named is 786-0 renal. In words: NCI-60 one-dose screen, 48 h (100 = growth as untreated, 0 = no growth, -100 = all killed). The settings on record: 10 µM unless noted.
On to `O=c1c2cccc3c(Nc4ccccn4)ccc(c32)c2nc3ccccc3n12`, for which the growth is 88.4%.
Same read-out and setting: the result for `CN(C)c1ccc(/C=C\C2=[N+](C)c3ccccc3C2(C)C)cc1` reads 18.1%.
For the molecule `Cn1cc(-c2nc(-c3c[nH]c4ccccc34)cs2)c2cccnc21`, the growth was 64.9%.
Consider `CCOC(=O)CC(=O)c1c(C)cc(C)cc1C`, for which the growth was 98.3%.
The same measure, in the same setting: the result for `CC(C)c1c(C(=O)Nc2ccccc2)c(-c2ccccc2)c(-c2ccc(F)cc2)n1CC[C@@H]1CC=CC(=O)O1` reads -26.2% (active); that for `CCN(CC)Cc1cc(Nc2c3ccc(Cl)cc3nc3c(C)cccc23)ccc1O`, -91.6% (active).
Still for that read-out and setting: the result for `O=[N+]([O-])c1cccc(C2CC(c3ccccc3)=Nc3ccccc3S2)c1` (stereo unspecified) reads 97.1%.
Still for that read-out and setting: the result for `C=C1C(=O)O[C@H]2[C@H]1CC/C(Cn1cc(Cn3ccc4ccccc43)nn1)=C\CC[C@@]1(C)O[C@@H]21` reads -19.5% (active).
Take `C=C1CCC2C3(C)COC(c4ccccc4Br)OC3CCC2(C)C1C/C=C1/C(=O)OCC1OC(C)=O` (stereo unspecified): the growth is -72.8% (active).
The same measure, in the same setting: the result for `N=S(=O)(NC(=O)c1ccc(Cl)cc1Cl)c1ccc(Br)s1` (stereo unspecified) reads 89.9%; that for `CS(=O)CCCCCN=C=S` (stereo unspecified), 9.82% (active); that for `CC1CN(C(C)C)C(=S)N(c2ccccc2)C1=O` (stereo unspecified), 96.2%.
Same read-out and setting: the same measure for `CC/C=C\C[C@H](O)C/C=C1/C(=O)C=C[C@@H]1C/C=C\CCCC(N)=O`: -24.2% (active); for `CCOC(=O)c1ccc2c(c1)nc(/C=C/c1ccc(Cl)cc1)n2-c1cc(C(C)(C)C)[nH]n1`: 42.7%; for `COC1/C=C\OC2(C)Oc3c(C)c(O)c4c(O)c(c(CN(C)CCO)c(O)c4c3C2=O)NC(=O)/C(C)=C\C=C/C(C)C(O)C(C)C(O)C(C)C(OC(C)=O)C1C` (stereo unspecified): 95.9%.
Turning to `C(=N\Nc1ccccn1)/c1ccccn1`, the growth is -41.9% (active).
Still for that read-out and setting: the result for `O=C1C=CC(=O)N1c1ccc(Cc2ccc(N3C(=O)C=CC3=O)cc2)cc1` reads 97.1%; that for `COc1cc(NC(N)=NCC(C)(C)COc2ccc(C(F)(F)F)cc2)cnc1C#N`, 61.4%; that for `CCOC(=O)C(Cc1cc(I)c(O)c(I)c1)NC(=O)c1ccccc1` (stereo unspecified), 97.6%.
Still for that read-out and setting: the same measure for `CCn1cc2c(cc1=O)-c1nc3ccccc3c3ccnc(c13)C2=O`: 69.1%; for `Nc1c(C(=O)Nc2ccccc2)sc2nc3c(cc12)CN(CCc1ccccc1)CC3`: 101%.
On to `COc1ccc2nc3cc(Cl)ccc3c(NCCNCC(O)CO)c2c1` (stereo unspecified), for which the growth is 29.3%.
`COc1ccc(C2c3ccc4ccccc4c3Oc3ncnc(N)c32)cc1` (stereo unspecified): the growth is 97.1%.
As for `CCCCCCCCCCCCCCCC[N+]1(CC)CCCC1`, the growth was -57.7% (active).
Take `O=C1O[C@H]([C@H](O)CO)C(O)=C1O`: the growth was 103%.
On the same count and under the same terms, the result for `Cc1cc2c(cc1C)NC1=C(N2)OC(c2c3ccccc3cc3ccccc23)C1=O` (stereo unspecified) reads 29.9%.
On to `O=C(CN1CCN(c2cc3c(cc2F)c(=O)c(C(=O)O)cn3C2CC2)CC1)Nc1cc(=O)[nH]c(=O)[nH]1`, for which the growth was 95.9%.
Same read-out and setting: the result for `NC(N)=Nc1ccc(S(=O)(=O)O)cc1` reads 98.3%; that for `COc1cc(C#N)cc(OC)c1OCCN(CCOc1c(OC)cc(C#N)cc1OC)S(=O)(=O)c1ccc(C)cc1`, 92.7%.
The same measure, in the same setting: the same measure for `C[C@@H]1CC[C@@H]2[C@@H]1[C@H](OC(=O)/C=C/c1ccccc1)[C@]1(C3CCCCC3)C[C@@H](OC(=O)CO)[C@@]2(C)O1`: 73.2%; for `O=S(=O)(Nc1ccc(Cl)cc1Cl)c1ccc(-c2cnc(C3CC3)o2)cc1`: 41.4%.
Still for that read-out and setting: the same measure for `O=[N+]([O-])c1cccc(-c2nc3sccn3c2-c2ccnc(NCCNS(=O)(=O)c3ccc(C(F)(F)F)cc3)n2)c1`: 60.3%; for `CC[C@@H](C)OC(=O)c1nn(C(C)=O)c2ccccc12`: 103%.
In the case of `CCN(CC)CC(O)CNc1c2ccc([N+](=O)[O-])cc2nc2cc(OC)c(OC)cc12` (stereo unspecified), the growth is -8.36% (active).
Turning to `CN1/C(=C\C=C\C2=[N+](C)c3ccccc3C2(C)C)C(C)(C)c2ccccc21`, the growth was 2.93% (active).
As to `COc1ccc(-c2nn(-c3ccccc3)cc2/C=C2\SC(=O)NC2=O)cc1`, the growth is 81.1%.
Same read-out and setting: the result for `O=C(O)c1ccc2c(c1Sc1ccccc1)C(=O)c1ccccc1C2=O` reads 106%; that for `CCOC(=O)C12CCCC1=CC(=O)CC2` (stereo unspecified), 104%.

Another experiment deals with COLO 205 colon. The experiment is described as above. The settings on record: 10 µM unless noted.
Consider `O=c1c2cccc3c(Nc4ccccn4)ccc(c32)c2nc3ccccc3n12`, for which the growth was 71%.
Still for that read-out and setting: the result for `CN(C)c1ccc(/C=C\C2=[N+](C)c3ccccc3C2(C)C)cc1` reads -78.8% (active); that for `Cn1cc(-c2nc(-c3c[nH]c4ccccc34)cs2)c2cccnc21`, -2.81% (active).
Same read-out and setting: the result for `CCOC(=O)CC(=O)c1c(C)cc(C)cc1C` reads 117%; that for `CC(C)c1c(C(=O)Nc2ccccc2)c(-c2ccccc2)c(-c2ccc(F)cc2)n1CC[C@@H]1CC=CC(=O)O1`, -49.9% (active).
`CCN(CC)Cc1cc(Nc2c3ccc(Cl)cc3nc3c(C)cccc23)ccc1O`: the growth was -92.4% (active).
For the molecule `O=[N+]([O-])c1cccc(C2CC(c3ccccc3)=Nc3ccccc3S2)c1` (stereo unspecified), the growth was 98.9%.
Turning to `C=C1C(=O)O[C@H]2[C@H]1CC/C(Cn1cc(Cn3ccc4ccccc43)nn1)=C\CC[C@@]1(C)O[C@@H]21`, the growth is -71.4% (active).
On to `C=C1CCC2C3(C)COC(c4ccccc4Br)OC3CCC2(C)C1C/C=C1/C(=O)OCC1OC(C)=O` (stereo unspecified), for which the growth is -76.7% (active).
Still for that read-out and setting: the result for `N=S(=O)(NC(=O)c1ccc(Cl)cc1Cl)c1ccc(Br)s1` (stereo unspecified) reads 107%.
Turning to `CS(=O)CCCCCN=C=S` (stereo unspecified), the growth is -51.6% (active).
On the same count and under the same terms, the result for `CC1CN(C(C)C)C(=S)N(c2ccccc2)C1=O` (stereo unspecified) reads 157%.
With `CC/C=C\C[C@H](O)C/C=C1/C(=O)C=C[C@@H]1C/C=C\CCCC(N)=O`, the growth was -27.8% (active).
Consider `CCOC(=O)c1ccc2c(c1)nc(/C=C/c1ccc(Cl)cc1)n2-c1cc(C(C)(C)C)[nH]n1`, for which the growth was 62.5%.
`COC1/C=C\OC2(C)Oc3c(C)c(O)c4c(O)c(c(CN(C)CCO)c(O)c4c3C2=O)NC(=O)/C(C)=C\C=C/C(C)C(O)C(C)C(O)C(C)C(OC(C)=O)C1C` (stereo unspecified): the growth is 108%.
Consider `C(=N\Nc1ccccn1)/c1ccccn1`, for which the growth is 34.6%.
As for `O=C1C=CC(=O)N1c1ccc(Cc2ccc(N3C(=O)C=CC3=O)cc2)cc1`, the growth is 115%.
As to `COc1cc(NC(N)=NCC(C)(C)COc2ccc(C(F)(F)F)cc2)cnc1C#N`, the growth was 59.9%.
On the same count and under the same terms, the result for `CCOC(=O)C(Cc1cc(I)c(O)c(I)c1)NC(=O)c1ccccc1` (stereo unspecified) reads 108%; that for `CCn1cc2c(cc1=O)-c1nc3ccccc3c3ccnc(c13)C2=O`, 60.8%; that for `Nc1c(C(=O)Nc2ccccc2)sc2nc3c(cc12)CN(CCc1ccccc1)CC3`, 116%.
On the same count and under the same terms, the same measure for `COc1ccc2nc3cc(Cl)ccc3c(NCCNCC(O)CO)c2c1` (stereo unspecified): 0.893% (active); for `COc1ccc(C2c3ccc4ccccc4c3Oc3ncnc(N)c32)cc1` (stereo unspecified): 94.5%; for `CCCCCCCCCCCCCCCC[N+]1(CC)CCCC1`: -90.4% (active).
As for `O=C1O[C@H]([C@H](O)CO)C(O)=C1O`, the growth is 107%.
Same read-out and setting: the result for `Cc1cc2c(cc1C)NC1=C(N2)OC(c2c3ccccc3cc3ccccc23)C1=O` (stereo unspecified) reads -40.7% (active).
Consider `O=C(CN1CCN(c2cc3c(cc2F)c(=O)c(C(=O)O)cn3C2CC2)CC1)Nc1cc(=O)[nH]c(=O)[nH]1`, for which the growth was 110%.
For the molecule `NC(N)=Nc1ccc(S(=O)(=O)O)cc1`, the growth was 109%.
Consider `COc1cc(C#N)cc(OC)c1OCCN(CCOc1c(OC)cc(C#N)cc1OC)S(=O)(=O)c1ccc(C)cc1`, for which the growth is 113%.
On the same count and under the same terms, the result for `C[C@@H]1CC[C@@H]2[C@@H]1[C@H](OC(=O)/C=C/c1ccccc1)[C@]1(C3CCCCC3)C[C@@H](OC(=O)CO)[C@@]2(C)O1` reads 80.6%; that for `O=S(=O)(Nc1ccc(Cl)cc1Cl)c1ccc(-c2cnc(C3CC3)o2)cc1`, 4.78% (active); that for `O=[N+]([O-])c1cccc(-c2nc3sccn3c2-c2ccnc(NCCNS(=O)(=O)c3ccc(C(F)(F)F)cc3)n2)c1`, 37.2%.
On the same count and under the same terms, the same measure for `CC[C@@H](C)OC(=O)c1nn(C(C)=O)c2ccccc12`: 108%; for `CCN(CC)CC(O)CNc1c2ccc([N+](=O)[O-])cc2nc2cc(OC)c(OC)cc12` (stereo unspecified): -71% (active).
The same measure, in the same setting: the same measure for `CN1/C(=C\C=C\C2=[N+](C)c3ccccc3C2(C)C)C(C)(C)c2ccccc21`: -88.5% (active).
On to `COc1ccc(-c2nn(-c3ccccc3)cc2/C=C2\SC(=O)NC2=O)cc1`, for which the growth was 123%.
On to `O=C(O)c1ccc2c(c1Sc1ccccc1)C(=O)c1ccccc1C2=O`, for which the growth is 112%.
On the same count and under the same terms, the same measure for `CCOC(=O)C12CCCC1=CC(=O)CC2` (stereo unspecified): 108%.
